Only some compounds are listed: those with a hit (about 0.69% of all), similar ones and a draw of the others.
TCR act: activates T cell receptor signaling; primary human leukocytes, anti-CD3, IL-2 HTRF, 48 h; Potency, µM (series often up to 9.22 µM), most hits filed as activators; 330,000 tested, under 10 active
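Compounds are tested in HTS on primary human leukocytes co-incubated with a-CD3 beads for 48 hr. IL-2 output is measured by time-resolved FRET.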
Integrin act MD: activates integrin-mediated alleviation for muscular dystrophy; Potency, µM (titrated, usually from 38.3 µM), hits mostly activators; 350,000 compounds, 0.064% hits; alpha7betagal myoblasts, beta-gal FDG fluorescence, 48 h; further: nearly all actives have a fitted effect of over 60% in size
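alpha7betagal+/- myoblasts (passage 13, 250/well) treated 48 h at 37C with compounds at 1:260 dilution of DMSO stock. Lysed, then beta-galactosidase activity read as FDG fluorescence (ex 480/em 540) after 30 min, with pre-read for autofluorescence.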
Tb PFK inh-1: inhibitors of T. brucei phosphofructokinase | 330,000 compounds, 0.17% hits | T. brucei PFK, ADP-Glo luminescence | Potency, µM (top dose mostly 57.5 µM), hits mostly inhibitors | O15648; further: nearly all actives have a fitted effect of over 60% in size
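Activity is normalized to no-enzyme wells (full inhibition) and 1.25 nM enzyme wells (no inhibition). Reaction: 0.5 mM F6P, 0.1 mM ATP, 45 min RT, ADP-Glo luminescence; concentration-response curves fitted and classed by quality.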
PKM2 activator: increases activity of human pyruvate kinase M2; AID 1631; purified PKM2, Kinase-Glo ATP luminescence, activation; response scale: 0% is enzyme alone, no compound; P14618; 260,000 compounds, 0.34% hits; Potency, µM (highest dose often 57.5 µM), hits mostly activators; further: nearly all actives have a fitted effect of over 55% in size
Target sequence (P14618 whole entry, looked up): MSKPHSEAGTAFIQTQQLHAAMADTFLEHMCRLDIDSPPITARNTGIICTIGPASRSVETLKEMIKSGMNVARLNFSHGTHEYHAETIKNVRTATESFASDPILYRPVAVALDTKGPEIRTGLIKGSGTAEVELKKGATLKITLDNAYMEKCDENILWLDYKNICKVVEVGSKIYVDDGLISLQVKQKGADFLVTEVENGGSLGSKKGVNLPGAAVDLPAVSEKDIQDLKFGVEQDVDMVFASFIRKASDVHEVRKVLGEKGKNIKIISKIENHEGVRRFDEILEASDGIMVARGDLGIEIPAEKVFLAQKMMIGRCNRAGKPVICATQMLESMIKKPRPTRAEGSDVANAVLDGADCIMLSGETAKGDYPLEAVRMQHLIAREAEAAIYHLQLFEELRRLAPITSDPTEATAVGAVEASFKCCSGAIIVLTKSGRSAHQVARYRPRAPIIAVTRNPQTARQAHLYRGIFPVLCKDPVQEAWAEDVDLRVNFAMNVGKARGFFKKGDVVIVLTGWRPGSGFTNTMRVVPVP
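ATP formation by purified human PK-M2, quantified via coupled luciferase luminescence after 1 h at room temperature with 0.1 mM ADP and 0.5 mM PEP final.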
IL2 activator: activators of IL-2; 360,000 compounds, 0.065% hits; activation, % (series mostly up to about 46 µM); IL-2 activation reporter assay, cell-based qHTS; stimulated with anti-CD3/CD4/CD28 beads; in transgenic mouse T cells; in the data active means activation above about 50%; inconclusive means mostly about 30% to 49%
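First, unstimulated transgenic mouse T cells were exposed to compound for 60 min. Next, anti-CD3/anti-CD4-coated beads with anti-CD28 were added. Finally, after 18 h at 37 degrees C, EGFP and DsRed were imaged.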
AT treatment: potential ataxia-telangiectasia treatments restoring KAP-1 phosphorylation | F2112 A-T fibroblasts, KAP-1 phosphorylation AlphaLISA; neocarzinostatin DNA damage 30 min before lysis | AID 485349 | 320,000 compounds, 0.19% hits | Potency, µM (highest dose often 57.5 µM), most hits filed as activators; further: nearly all actives have a fitted effect of over 45% in size
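hTERT-immortalized A-T patient fibroblasts (F2112), 500 cells/well in OPTI-MEM, 1% FBS, got compounds for 60 min, then NCS for 30 min at 37C. Lysates were then assayed for phospho-KAP-1 by AlphaLISA (anti-pKAP1 donor, anti-KAP1 acceptor beads), 6 hr at 25C.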
Tb PFK KinaseGlo: inhibits T. brucei PFK measured by ATP depletion. shares compounds with Tb PFK inh-1. Tb PFK enzyme, ATP depletion, Kinase-Glo Plus luminescence. Potency, µM (titrated, usually from 57.5 µM). 1,100 compounds, 47% hits; calls by dose curve; further: nearly all actives have a fitted effect of over 60% in size
Tb PFK inh-2: validation of T. brucei phosphofructokinase inhibitors; shares compounds with Tb PFK inh-1; purified T. brucei PFK, ADP-Glo luminescence, 45 min; Potency, µM (series often up to 57.5 µM), most hits filed as inhibitors; 1,100 compounds, 41% hits; AID 504637; further: nearly all actives have a fitted effect of over 60% in size
A number is an active result. Unless noted, the call rests on the fitted dose curve; in most records, active means well fitted curve in the direction sought with a large enough effect; inconclusive means small, poorly fitted or top-dose-only effect, or another doubt; inactive means no such curve, though single readings can be large; an effect the other way counts as inactive or inconclusive.

How did O=C1NC(=O)N(c2ccc3c(c2)OCO3)C(=O)/C1=C\c1ccc(-c2ccccc2C(=O)O)o1 do in these assays?
TCR act: inactive; Integrin act MD: inactive; Tb PFK inh-1: inactive; PKM2 activator: 25.1µM; IL2 activator: inactive; AT treatment: inactive

Results for COc1ccc(C(=O)COC(=O)c2ccccc2O)c(OC)c1 ?
TCR act: inactive; Integrin act MD: inactive; Tb PFK inh-1: 6.75µM; IL2 activator: inactive; AT treatment: inactive; Tb PFK KinaseGlo: inactive; Tb PFK inh-2: inactive

What do the screens show for `Cc1nn(Cc2ccc(Cl)c(Cl)c2)c(C)c1NC(=O)c1cc(CC(C)C)on1`?
TCR act: inactive; Integrin act MD: inactive; Tb PFK inh-1: 30µM; PKM2 activator: inactive; IL2 activator: inactive; AT treatment: inactive; Tb PFK KinaseGlo: 11µM; Tb PFK inh-2: 12µM

What do the screens show for `CCC(c1nnnn1Cc1ccccc1)N1CCC2(CC1)C(=O)NCN2c1ccccc1` (stereo unspecified)?
IL2 activator: inactive

How did Cc1ccc2[nH]c3c(c2c1)CN(C(=O)CN1C[C@H]2C[C@@H](C1)c1cccc(=O)n1C2)CC3 do in these assays?
TCR act: inactive; Integrin act MD: inactive; Tb PFK inh-1: inactive; PKM2 activator: inactive; IL2 activator: inactive; AT treatment: inactive

How did O=C1CC(=O)N(c2ccc3c(c2)OCO3)C(=O)N1 do in these assays?
TCR act: inactive; Integrin act MD: inactive; Tb PFK inh-1: inactive; PKM2 activator: inactive; IL2 activator: inactive; AT treatment: inactive

How did COc1cc(C2/C(=C(/O)c3ccc(F)cc3)C(=O)C(=O)N2CCCC(=O)O)ccc1O (stereo unspecified) do in these assays?
TCR act: inactive; Integrin act MD: inactive; Tb PFK inh-1: inconclusive; PKM2 activator: inactive; IL2 activator: inactive; AT treatment: inactive; Tb PFK KinaseGlo: 12µM; Tb PFK inh-2: 21µM

What do the screens show for `CNC(=O)[C@@H]1C[C@H]1[C@@H](NP(=O)(c1ccccc1)c1ccccc1)c1ccccc1`?
PKM2 activator: inactive

Results for O=c1c(OC2OC(CO)C(O)C(O)C2O)c(-c2ccc(O)c(O)c2)oc2cc(O)cc(O)c12 (stereo unspecified) ?
TCR act: inactive; Integrin act MD: inactive; Tb PFK inh-1: 12µM; PKM2 activator: inactive; IL2 activator: inactive; AT treatment: inactive; Tb PFK KinaseGlo: 8.5µM; Tb PFK inh-2: 4.3µM

What do the screens show for `COc1ccc(NC(=O)CN2C(=O)S/C(=C/c3cccn3-c3ccc(C(=O)O)cc3)C2=O)cc1`?
Tb PFK inh-1: 9.53µM; AT treatment: inactive; Tb PFK KinaseGlo: 19µM; Tb PFK inh-2: inconclusive

How did O=C(Nc1cccc(Br)c1)c1c(O)c2c(n(Cc3ccccc3)c1=O)CCCC2 do in these assays?
TCR act: inactive; Integrin act MD: inactive; Tb PFK inh-1: inactive; PKM2 activator: inactive; IL2 activator: inactive; AT treatment: inactive

What do the screens show for `CC(C(=O)c1ccccc1)N1C(=O)c2ccccc2C1=O` (stereo unspecified)?
TCR act: inactive; Integrin act MD: inactive; Tb PFK inh-1: inactive; PKM2 activator: inactive; IL2 activator: inactive

Results for CCOC(=O)[C@]12Cc3cc(C)ccc3[C@H]1N(Cc1ccccc1)C(=O)c1cc(F)c(F)cc12 ?
IL2 activator: inactive

What do the screens show for `CC1CCN(S(=O)(=O)c2ccc3c(c2)CCC(=O)N3CC(=O)Nc2cccc(C#N)c2)CC1`?
Tb PFK inh-1: 9.5µM; AT treatment: inactive; Tb PFK KinaseGlo: 6µM; Tb PFK inh-2: 12µM

How did Nc1ccccc1C(=O)OCC(=O)Nc1ccc(Br)cc1F do in these assays?
TCR act: inactive; Integrin act MD: inactive; Tb PFK inh-1: inactive; PKM2 activator: inactive; IL2 activator: inactive; AT treatment: inactive

How did O=S1(=O)CCN(Cc2ccc(Cl)c(C(F)(F)F)c2)CC1 do in these assays?
TCR act: inactive; Integrin act MD: inactive; Tb PFK inh-1: inconclusive; PKM2 activator: inactive; IL2 activator: inactive; AT treatment: inactive; Tb PFK KinaseGlo: 23.9µM; Tb PFK inh-2: inconclusive

What do the screens show for `c1ccc2c(c1)-c1cccc3cccc-2c13`?
TCR act: inactive; Integrin act MD: inactive; Tb PFK inh-1: inactive; IL2 activator: inactive; AT treatment: inconclusive

What do the screens show for `Cc1ccc([N+](=O)[O-])cc1NC(=O)Nc1ccc(S(N)(=O)=O)cc1`?
TCR act: inactive; Integrin act MD: inactive; Tb PFK inh-1: 12µM; PKM2 activator: inactive; IL2 activator: inactive; AT treatment: inactive; Tb PFK KinaseGlo: 13.5µM; Tb PFK inh-2: 26.9µM

What do the screens show for `O=C(NCCc1c[nH]c2ccccc12)OCCSS(=O)(=O)O`?
TCR act: inactive; Integrin act MD: inactive; Tb PFK inh-1: 23.9µM; PKM2 activator: inactive; IL2 activator: inactive; AT treatment: inactive; Tb PFK KinaseGlo: 23.9µM; Tb PFK inh-2: inconclusive

Results for Cc1ccc(S(=O)(=O)N2Cc3cc(-c4ccccc4)ccc3-n3nncc3C2)cc1 ?
IL2 activator: inactive

Results for C=CCNC(=O)N1CCc2[nH]c3ccc(F)cc3c2C1 ?
TCR act: inactive; Integrin act MD: inactive; Tb PFK inh-1: inconclusive; IL2 activator: inactive; AT treatment: inactive; Tb PFK KinaseGlo: inconclusive; Tb PFK inh-2: inconclusive

What do the screens show for `O=C(NNC(=O)c1cc2ccccc2cc1O)c1cccs1`?
TCR act: inactive; Integrin act MD: inactive; Tb PFK inh-1: inconclusive; IL2 activator: inactive; AT treatment: inactive; Tb PFK KinaseGlo: inactive; Tb PFK inh-2: inconclusive

Results for C[C@H](NC(N)=O)C(=O)Nc1ccc(N2CCOCC2)c(S(=O)(=O)Nc2ccc(Cl)cc2)c1 ?
TCR act: inactive; Integrin act MD: inactive; Tb PFK inh-1: inconclusive; IL2 activator: inactive; AT treatment: inactive; Tb PFK KinaseGlo: 4.26µM; Tb PFK inh-2: 10.7µM

Results for Cc1ccc(OCCOc2cccc(C=C3C(=O)NC(=O)NC3=O)c2)cc1 ?
TCR act: inactive; Integrin act MD: inactive; Tb PFK inh-1: inactive; IL2 activator: inactive; AT treatment: inactive

What do the screens show for `O=C(NCc1cccc(Cl)c1)c1ccc2c(c1)OCO2`?
Integrin act MD: inactive; Tb PFK inh-1: inconclusive; PKM2 activator: inactive; IL2 activator: inactive; AT treatment: inactive; Tb PFK KinaseGlo: 24µM; Tb PFK inh-2: 30µM

Bioassay records: PubChem BioAssay, National Center for Advancing Translational Sciences (NCATS)
